# Hit rate of the full screen: of about 190,000 compounds, about 1,300 (0.68%) were called active. The entries come from a sample that favours actives as a whole. Unmarked numbers belong to inactive results. Cut-off read from the data, not from the text of the source: active = inhibition above about 50%; inactive = the rest.
# Molecular target: Mannose-6-phosphate isomerase (Homo sapiens) (UniProt P34949)
# Experiment: human PMI inhibitors, high substrate, primary screen, biochemical, fluorescence intensity, high mannose 6-phosphate (AID 1220)
# Conditions: recombinant PMI enzyme, coupled fluorescence intensity; at 20 µM; hits give high values
# Sequence of Mannose-6-phosphate isomerase (Homo sapiens) (P34949 whole entry, looked up): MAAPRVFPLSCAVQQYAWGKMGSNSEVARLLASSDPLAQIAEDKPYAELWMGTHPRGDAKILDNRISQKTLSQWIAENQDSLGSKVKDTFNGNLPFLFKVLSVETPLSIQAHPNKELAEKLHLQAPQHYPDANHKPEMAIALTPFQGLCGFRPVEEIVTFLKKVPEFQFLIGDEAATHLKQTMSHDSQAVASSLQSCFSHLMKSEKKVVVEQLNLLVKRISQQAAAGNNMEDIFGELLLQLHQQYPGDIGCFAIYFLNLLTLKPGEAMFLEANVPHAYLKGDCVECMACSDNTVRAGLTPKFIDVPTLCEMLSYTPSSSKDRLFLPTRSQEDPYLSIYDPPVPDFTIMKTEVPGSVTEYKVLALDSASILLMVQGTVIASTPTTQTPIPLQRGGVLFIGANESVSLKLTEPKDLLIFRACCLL
row,Compound,inhibition
1,Cn1c(SCC(=O)N/N=C/c2ccco2)nc2ccccc21,3.4%
2,Cc1ccc([N+](=O)[O-])cc1NC(=O)C[n+]1ccccc1,22.2%
3,Cc1cc(C)n(-c2cc(N3CCOCC3)nc(-c3ccccc3)n2)n1,8.9%
4,COc1cc(C(=O)NCC(C)C)cc(OC)c1OC,-10.5%
5,CN1CCc2c(C#N)c(N3CCCCC3)nc(NCc3ccccc3)c2C1,53% (active)
6,Cc1noc(C)c1COC(=O)COc1ccc(C#N)cc1,-4.4%
7,CN(C)CCCN(C(=O)COc1ccccc1)c1nc2c(F)cccc2s1,-2.9%
8,CC(C)(C)c1ccc(C(=O)NNc2cc(N3CCCCC3)nc(N3CCCCC3)n2)cc1,18.1%
9,COc1ccc2c(c1)CCC1C2=NN(/C(C)=C\C(C)=O)C1c1ccc(F)cc1 (stereo not drawn),54.4% (active)
10,Cc1ccc(-n2c(=O)c3ccccc3n(CC(=O)NCc3ccco3)c2=O)cc1,-5.8%
11,NC(=O)c1cc2ccccc2o/c1=N/NC(=O)c1cccs1,2.2%
12,O=c1cc(CCl)nc2sc3ccccc3n12,-13.1%
13,Cc1ccc(-c2nnc(-c3ccccc3)c(-c3ccccc3)n2)cc1,-0.5%
14,O=c1c2c(nc3nc(NCc4cccc5ccccc45)[nH]n13)CCC2,55.7% (active)
15,CN(C)c1ccc(C(CNS(=O)(=O)c2ccc3ccccc3c2)c2c[nH]c3ccccc23)cc1 (stereo not drawn),13.6%
16,CCOC(=O)c1c(NC(=O)c2c(C(=O)O)cccc2[N+](=O)[O-])sc(C)c1C,8.7%
17,COc1ccc(NS(=O)(=O)c2cccc(NC(=O)CCS(=O)(=O)c3ccccc3)c2)cc1,8.9%
18,CCN(CC)c1cc(C)c2cc(NC(=O)c3ccc(Br)o3)ccc2n1,70.4% (active)
19,COc1cc(C(=O)ON=C2C=C(C)C(=O)C(C)=C2)cc(OC)c1OC,59.8% (active)
20,N#Cc1nc(-c2ccc(Cl)cc2)oc1N1CCCCC1,-8.5%
21,Nc1nc(SCc2c(Cl)cccc2Cl)n[nH]1,-8.6%
22,COc1ccc(CC(=O)Nc2ccc(-c3cn4ccc(C)cc4n3)cc2)cc1,-1.3%
23,CCn1c(C)c(C(C)=O)c(N2CCN(c3ccccc3)CC2)nc1=S,-20.8%
24,CC(=O)N1C(=O)C2(C(C#N)=C(N)Oc3c2c(C)nn3-c2ccccc2)c2ccccc21 (stereo not drawn),62.8% (active)
25,CN(C)C(=S)SCC(=O)NCc1ccc(F)cc1,10.8%
26,Cc1cc(N/N=C/c2ccc(O)c(C)c2O)nc(-c2ccccc2O)n1,33.4%
27,O=C(Nc1ccccc1)Nc1cccn(Cc2c(F)cccc2Cl)c1=O,35.6%
28,Nc1cc(-c2ccc(Br)cc2)nn1S(=O)(=O)c1cccc2nsnc12,11.3%
